These results are taken from publication PMC4336329 (PLoS ONE, 2015).

Structures are written as SMILES. Out of some 310,000 compounds screened, about 2,200 (0.71%) showed an effect of 50% or more. The effect is printed as a negative number. This is one part of a sample in which strong results are shown more often than they occur.

This test deals with human ether-à-go-go-related gene (hERG) potassium channel (human, UniProt Q12809). The experiment in a line: primary screen, population patch clamp on CHO cells stably expressing hERG; higher = less effect of the substance. Here is the method: Briefly, Chinese hamster ovary (CHO) cells stably expressing the hERG channel were dislodged from tissue culture flasks and dispensed into PPC plates. […] During the recording, background leak currents were estimated by a 100 ms step to -80 mV from an initial holding potential of -70 mV and subtracted from the subsequent current measurement. The campaign was conducted in two phases using slight differences in recording protocol. In the first phase, the initial voltage pulse used a 100 ms step to -30 mV from a holding potential of -70 mV, a 2 s conditioning step to +25 mV, and a 2 s test step to -30 mV. During the second phase of the screen, the potential during the conditioning step was raised to +45 mV. In both phases of the campaign, a secondary voltage pulse was applied using the same parameters as the second phase initial pulse. The initial and secondary pulses were applied in the absence of compound, and upon application of 1 μM and 10 μM test concentrations. Small molecule effects on hERG current density were quantified by […].
Sequence of human ether-à-go-go-related gene (hERG) potassium channel (Q12809 whole entry, looked up): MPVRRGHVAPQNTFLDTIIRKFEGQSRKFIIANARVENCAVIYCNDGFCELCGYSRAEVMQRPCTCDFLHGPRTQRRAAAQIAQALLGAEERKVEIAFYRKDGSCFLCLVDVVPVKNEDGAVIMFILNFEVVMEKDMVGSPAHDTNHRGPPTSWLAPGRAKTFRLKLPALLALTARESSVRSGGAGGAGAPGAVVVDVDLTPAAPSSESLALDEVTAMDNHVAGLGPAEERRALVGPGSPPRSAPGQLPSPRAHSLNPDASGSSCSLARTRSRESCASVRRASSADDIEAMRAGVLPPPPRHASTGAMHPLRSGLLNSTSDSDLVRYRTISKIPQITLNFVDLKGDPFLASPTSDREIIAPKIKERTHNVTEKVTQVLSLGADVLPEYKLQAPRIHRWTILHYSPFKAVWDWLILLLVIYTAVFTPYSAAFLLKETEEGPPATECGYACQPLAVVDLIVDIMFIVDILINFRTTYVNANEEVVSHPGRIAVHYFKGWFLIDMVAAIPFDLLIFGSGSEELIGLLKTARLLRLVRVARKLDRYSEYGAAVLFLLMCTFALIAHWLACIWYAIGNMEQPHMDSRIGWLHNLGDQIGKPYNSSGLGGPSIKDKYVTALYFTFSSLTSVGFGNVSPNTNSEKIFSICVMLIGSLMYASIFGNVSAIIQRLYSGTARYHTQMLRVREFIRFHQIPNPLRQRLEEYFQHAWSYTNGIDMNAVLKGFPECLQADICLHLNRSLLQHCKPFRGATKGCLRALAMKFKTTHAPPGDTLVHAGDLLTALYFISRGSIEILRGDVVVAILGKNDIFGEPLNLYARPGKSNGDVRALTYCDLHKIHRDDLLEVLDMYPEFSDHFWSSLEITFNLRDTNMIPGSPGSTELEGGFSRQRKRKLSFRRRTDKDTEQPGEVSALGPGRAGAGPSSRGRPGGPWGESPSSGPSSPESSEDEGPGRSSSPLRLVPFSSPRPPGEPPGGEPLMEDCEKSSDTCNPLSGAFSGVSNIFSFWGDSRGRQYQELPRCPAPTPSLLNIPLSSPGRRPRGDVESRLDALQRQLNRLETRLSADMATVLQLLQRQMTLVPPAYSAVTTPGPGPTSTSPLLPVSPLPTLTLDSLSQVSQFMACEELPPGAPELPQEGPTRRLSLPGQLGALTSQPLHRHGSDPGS
Turning to `CCCc1cc(=O)oc2cc(C)cc(OCC(=O)NCc3ccncc3)c12`, the “hERG current change (%, negative = inhibition) at 1uM” value is reported as -48%.
With `COc1ccc(CNS(=O)(=O)c2ccc3c(c2)CC(C)N3C(=O)C2CC2)cc1` (stereo not drawn) the figure was 15.1%; with `O=C(Nc1ccnn1C1CCN(CCCc2ccccc2)CC1)c1ccccc1`, -70.9%.
As to `Cc1nc2ccc([N+](=O)[O-])cc2c(=O)n1Cc1ccc(Br)cc1`, the “hERG current change (%, negative = inhibition) at 1uM” value came to 14.8%.
With `O=C(CSc1ncn(-c2ccccc2)n1)N1CCc2ccccc21` the figure was 1.39%; with `Cc1ccnc(NC(=O)Cn2cc([N+](=O)[O-])cn2)c1`, 10.4%.
The figure for `c1ccc2c(c1)CCCn1nnnc1-2` is 6.71%.
As for `CCOc1ccc(NS(=O)(=O)c2ccc3ncsc3c2)cc1`, the “hERG current change (%, negative = inhibition) at 1uM” value is on record as 12.1%.
The figure for `Cc1nnsc1C(=O)Nc1ccc(S(=O)(=O)N2CCCC(C)C2)cc1` (stereo not drawn) is 15.2%; for `Cc1ccc(S(=O)(=O)N[C@@H](CC(C)C)C(=O)NCc2ccco2)cc1` it is 3.58%.
With `CC(=O)CCC(=O)NCCc1ccccc1F` the figure was 5.68%.
As to `CCn1nc(C)cc1C(=O)Sc1cccc(Cl)c1`, the “hERG current change (%, negative = inhibition) at 1uM” value stood at 10.9%.
With `CN(C(=O)CCN1C(=O)c2ccccc2C1=O)c1ccccc1` the figure was 15.8%; with `Cc1cc(C)cc(N(C(=O)c2csnn2)C(C(=O)NC2CCCCC2)c2ccccn2)c1` (stereo not drawn), 11.5%.
On to `COc1ccc(N2CCN(Cc3nc(N)nc(Nc4ccccc4OC)n3)CC2)cc1`, for which the “hERG current change (%, negative = inhibition) at 1uM” value is listed as -14.5%.
The figure for `COc1ccc(C(=O)N(C)C2CCCN(Cc3ccccc3F)C2)cc1OC` (stereo not drawn) is 10.2%; for `COc1ccc(CCN(C)CC(O)COc2c(C)ccc(C)c2C)cc1OC` (stereo not drawn) it is -68.7%; for `CCCC(=O)Nc1c2c(nn1-c1cccc(C)c1C)CS(=O)(=O)C2` it is 4.62%.
Take `CCc1ccc2oc(-c3cc(N)ccc3Cl)nc2c1`: the “hERG current change (%, negative = inhibition) at 1uM” value amounted to 12%.
The figure for `c1ccc(-n2c(-c3ccco3)nnc2-c2ccco2)cc1` is 5.9%; for `CCOC(=O)c1oc2ccccc2c1CN1CCOCC1.Cl` it is -5.9%; for `CN1CCN(c2nc(-c3ccccc3Cl)nc3ccccc23)CC1` it is -19.8%.
With `CC(Nc1nc(N2CCNCC2)nc2ccccc12)c1ccccc1` (stereo not drawn) the figure was -31.7%; with `Br.O=C(CN1CCCCC1CO)c1ccc(OC(F)F)cc1` (stereo not drawn), -21.3%; with `CCCN1CCC(N2CCN(c3ccc([N+](=O)[O-])cc3)CC2)CC1`, -62.7%.
`Cc1ccc(S(=O)(=O)NCCC(=O)OCC(=O)N(Cc2ccccc2)C(C)(C)C)cc1C`: the “hERG current change (%, negative = inhibition) at 1uM” value is listed as -0.298%.
For `Cc1oc(-c2ccccc2Cl)nc1CN1C(=O)CN=C(c2ccccc2)c2ccccc21`, the “hERG current change (%, negative = inhibition) at 1uM” value is reported as 9.3%.
The figure for `COc1cc(C(CCN2CCCC2)c2c(OC)cc(OC)c3ccc(=O)oc23)cc(OC)c1OC` (stereo not drawn) is -26.2%.
The figure for `CCOCCCNC(c1ccccc1)c1ccncc1` (stereo not drawn) is 15.3%; for `O=C(c1ccc(Cl)cc1)C1CCCN(Cc2ccc3ncccc3c2)C1` (stereo not drawn) it is -2.91%; for `CCOCCCNC(=S)Nc1cc(OCC)c(NC(=O)c2ccco2)cc1OCC` it is 7.7%.
The figure for `CC(CCN1CCC(n2nccc2NC(=O)c2ccccc2Cl)CC1)c1ccccc1` (stereo not drawn) is -85.1%.
Regarding `COc1ccc(CCNC(=O)CSc2nc3c(c(=O)n(C)c(=O)n3C)n2C(C)C)cc1OC`, the “hERG current change (%, negative = inhibition) at 1uM” value came out at -14.5%.
With `NC(=O)CSc1nnc(-c2ccccn2)n1N` the figure was 12.4%; with `CCCN1CCC(=O)N([C@H](CSc2ccccc2)Cc2ccccc2)CC1`, -48.9%; with `Cc1ccc2nc3c(cc(C(=O)NCCc4ccccc4)c(=N)n3CC3CCCO3)c(=O)n2c1` (stereo not drawn), -84%.
The figure for `COC(=O)c1cc(S(=O)(=O)NCC2CCN(Cc3cccc(Cl)c3)CC2)c[nH]1` is 5.82%; for `CCOC(=O)c1oc2ccccc2c1NC(=O)COc1cccc(OC)c1` it is 14.2%.
The figure for `COc1ccc(CCn2c(=N)c(S(=O)(=O)c3ccccc3)cc3c(=O)n4ccccc4nc32)cc1` is 10.8%.
Consider `O=[N+]([O-])/C(C(Cl)=C(Cl)Cl)=C(\Sc1ccccc1)N1CCCCC1`, for which the “hERG current change (%, negative = inhibition) at 1uM” value worked out at -3.16%.
With `COCCCNC(=O)c1ccc2nc(Cc3ccc(OC)cc3)oc2c1` the figure was 10.8%; with `CCOc1ccc(NC(=O)C(=O)NCCN2CCN(C(=O)c3ccc(C)cc3)CC2)cc1`, -65.5%.
The figure for `CCC1CCCCN1C(=O)Nc1cc(Cl)ccc1OC` (stereo not drawn) is 15.2%; for `O=C(CC1Sc2ccccc2NC1=O)NNC(=O)Nc1ccc(Cl)cc1` (stereo not drawn) it is 9.26%.
For `CC1CC(C)CN(CCCNC(=O)Cn2cccc2C(=O)c2ccccc2)C1` (stereo not drawn), the “hERG current change (%, negative = inhibition) at 1uM” value was -25%.
The figure for `COc1cc(CN(C)CC2CCCN(CCc3cccc(C(F)(F)F)c3)C2)ccc1O` (stereo not drawn) is 2.96%; for `COc1cc(/C=N/N2CCN(Cc3ccc(Cl)cc3)CC2)cc(Br)c1O` it is 9.38%; for `CCN1CCN(c2nc3c(c(=O)[nH]c(=O)n3C)n2CCCc2ccccc2)CC1` it is -81.5%.
With `Cc1ccc(S(=O)(=O)N2CCCC2C(=O)NCc2ccco2)cc1` (stereo not drawn) the figure was 8.74%.
Consider `COc1ccc(OCC(O)CNC(=O)/C=C/c2cccc([N+](=O)[O-])c2)cc1` (stereo not drawn), for which the “hERG current change (%, negative = inhibition) at 1uM” value is listed as 14.8%.
As for `Cl.OC(COCC1COc2ccccc2O1)CN1CCN(c2ccccc2)CC1` (stereo not drawn), the “hERG current change (%, negative = inhibition) at 1uM” value stood at -24.7%.
The figure for `CC1(C)CC(=O)CC2(C1)NCC(c1ccccc1Cl)c1c2[nH]c2ccccc12.Cl` (stereo not drawn) is -3.21%; for `Cc1ccc(NC(=O)CSc2nnc(-c3cccnc3)n2CCN2CCCCC2)cc1` it is -53.7%; for `COc1ccc(CCC(=O)N2CCN(c3ccc([N+](=O)[O-])cc3)CC2)cc1OC` it is -76.1%.
Regarding `Cc1cc(SCC(=O)N/N=C/c2ccc(O)cc2O)c(C)cc1Br`, the “hERG current change (%, negative = inhibition) at 1uM” value amounted to 8.67%.
The figure for `CC1CN(CC(=O)NCc2ccccc2)CC(C)O1` (stereo not drawn) is 19.2%.
In the case of `OC1CCCN(CC(O)COC(c2ccccc2)c2ccccc2)C1` (stereo not drawn), the “hERG current change (%, negative = inhibition) at 1uM” value turned out to be 1.02%.
With `Cc1cc(Cl)ccc1Oc1ncnc2oc(-c3ccccc3)cc12`, the “hERG current change (%, negative = inhibition) at 1uM” value is given as 6.84%.
Turning to `CCOC(=O)C1(CCOc2ccccc2)CCN(Cc2ccc(OCCO)cc2)CC1`, the “hERG current change (%, negative = inhibition) at 1uM” value is given as -85.1%.
As to `O=C(NCCCCc1ccccc1)C12CN(Cc3ccccc3)CC1C(c1cccc([N+](=O)[O-])c1)=NO2` (stereo not drawn), the “hERG current change (%, negative = inhibition) at 1uM” value is on record as 10.9%.
The figure for `Cc1ccccc1OCCC(=O)Nc1ccc(F)c(Cl)c1` is 13.7%; for `N#Cc1ccc(NC(=O)c2cc(S(=O)(=O)N3CCOCC3)ccc2N2CCCC2)cc1` it is -58.9%.
The figure for `CC(=O)c1ccc(OCC(O)CN2CCN(c3ccc(F)cc3)CC2)cc1.Cl` (stereo not drawn) is -64.9%; for `CN(c1ccc(O)cc1)c1nc(O)c(C2=c3ccccc3=NC2=O)s1` it is 8.57%.
With `NC(=O)C1CCN(CC(=O)Nc2cc(S(=O)(=O)N3CCOCC3)ccc2N2CCCC2)CC1`, the “hERG current change (%, negative = inhibition) at 1uM” value stood at -1.18%.
Consider `O=C(c1ccc(F)cc1)C1CCN(Cc2cn[nH]c2-c2ccc(F)cc2)CC1`, for which the “hERG current change (%, negative = inhibition) at 1uM” value is -78.9%.
With `O=c1c2ccccc2nc(CSc2ncnc3nc[nH]c23)n1-c1cccc(C(F)(F)F)c1` the figure was -2.15%; with `CCN(CC)S(=O)(=O)c1cccc(-c2nnc(SCCOc3ccccc3)o2)c1`, 12.4%; with `Cc1ccc(C(=O)Cn2c(N3CCOCC3)nc3c2c(=O)n(C)c(=O)n3C)cc1`, 5.32%.
The figure for `CN1CCCN(C(=O)c2ccc(Br)s2)CC1` is 1.6%.
`COc1ccc(/C=C2/C(=O)NC(=O)N(c3ccc(C)c(C)c3)C2=O)cc1CN1C(=O)c2ccccc2C1=O`: the “hERG current change (%, negative = inhibition) at 1uM” value is given as -3.04%.
In the case of `CCOC(=O)c1cc2c(=O)n3ccccc3nc2n(CCCOC)c1=NC(=O)c1cccnc1`, the “hERG current change (%, negative = inhibition) at 1uM” value is -18.4%.
With `COc1ccc(N2CCN(CC(O)COc3ccc([N+](=O)[O-])cc3)CC2)cc1.Cl` (stereo not drawn) the figure was -45.5%; with `O=C(NCCc1ccccc1)/C(=C\c1cccc([N+](=O)[O-])c1)NC(=O)c1ccco1`, -50.6%; with `Cc1cc(C)n2c(SC(C)C(=O)NC3(C#N)CCCCC3)nnc2n1` (stereo not drawn), 11.7%.
The figure for `COc1ccc(C(=O)N2CCN(c3ccc(F)cc3)CC2)cc1S(=O)(=O)NC1CC1` is -17.3%; for `O=C(O)c1cccc(Nc2ccc([N+](=O)[O-])c3nonc23)c1` it is 2.1%.
For the compound `CCCc1cc(C(=O)N2CCCC(N3CCN(c4ccc(F)cc4)CC3)C2)no1` (stereo not drawn), the “hERG current change (%, negative = inhibition) at 1uM” value was -74.1%.
With `CCC(C)N(C(=O)COC(=O)c1nc2nc(C)cc(C)n2n1)C1CCS(=O)(=O)C1` (stereo not drawn) the figure was 21.2%.
For `COc1ccc(Nc2nc(N3CCN(C)CC3)nc3ccccc23)c(OC)c1`, the “hERG current change (%, negative = inhibition) at 1uM” value was -76.6%.
Regarding `CN1C(=O)c2ccccc2C(C(=O)O)C1c1cccc(Cl)c1` (stereo not drawn), the “hERG current change (%, negative = inhibition) at 1uM” value is 8.65%.
The figure for `CC(C)NC(=O)NS(=O)(=O)c1cnccc1NC1CC2CCC1C2` (stereo not drawn) is 9.06%.
Take `Cc1cccn2c(=O)c3cc(C(=O)NC4CCCCCC4)sc3nc12`: the “hERG current change (%, negative = inhibition) at 1uM” value worked out at 15.1%.
On to `O=Cc1cc([N+](=O)[O-])ccc1N1CCN(Cc2ccc3c(c2)OCO3)CC1`, for which the “hERG current change (%, negative = inhibition) at 1uM” value is -66.7%.
